Results filed as inconclusive are left out. A call without a number means that no potency is given here. Activity calls are given as the source filed them. The call rests on the fitted dose curve; in most records, active means well fitted cell-killing curve with a large enough effect in the repeat runs; inconclusive means weak or mixed curves; inactive means no such curve, though single readings can be large or run the other way.

The values below come from PubChem BioAssay (Tox21).
Potency means the concentration at half of the fitted maximal effect.

The test is described as follows: qHTS assay to identify small molecule antagonists of the androgen receptor (AR) signaling pathway - cell viability counter screen (AID 743033; further: nearly all actives have a fitted effect of over 45% in size). The note with it: AR-bla HEK293 viability, CellTiter-Glo luminescence, 16 h; series mostly up to 58.5 µM. From the text: National Center for Advancing Translational Sciences [NCATS]
NIH Chemical Genomics Center [NCGC]
U.S. Environmental Protection Agency [EPA]
National Institutes of Environmental Health Sciences [NIEHS]
National Toxicology Program [NTP]
U.S. Food and Drug Administration [FDA]
Androgen receptor (AR), a nuclear hormone receptor, plays a critical role in AR-dependent prostate cancer and other androgen related diseases. Endocrine disrupting chemicals (EDCs) and their interactions with steroid hormone receptors like AR may cause disruption of normal endocrine function as well as interfere with metabolic homeostasis, reproduction, developmental and behavioral functions. To identify the compounds that inhibit AR signaling, GeneBLAzer AR-UAS-bla-GripTite cell line (Invitrogen, Carlsbad, CA, USA) containing a beta-lactamase reporter gene under control of an Upstream Activator Sequence (UAS) stably integrated into HEK293 cells was used to screen the Tox21 10K compound library. The cytotoxicity of the Tox21 compound library against the AR-bla cell line was tested in parallel by measuring the cell viability using CellTiter-Glo assay in the same wells.
Tox21 Assay Protocol Summary:
AR-bla cells were dispensed at 2,000 cells/5 uL of assay medium per well into black wall/clear-bottom 1536-well plates using a Multidrop Combi (ThermoFisher Scientific, Waltham, MA) dispenser. After the assay plates were incubated at a 37C and 5% CO2 for 4 hr, 23 nL of compounds dissolved in DMSO, positive controls or DMSO only was transferred to the assay plate by a Pintool station (Kalypsys, San Diego, CA), followed by addition of 1 uL of agonist (R1881) in culture medium using a Bioraptr Flying Reagent Dispenser (FRD) workstation (Beckman Coulter, Indianapolis, IN, USA). The plates were incubated at a 37C and 5% CO2 for 16 h. After 1 uL of LiveBLAzerTM B/G FRET substrate was added using a Bioraptr FRD, the plates were incubated at room temperature for 2 h and fluorescence intensity was measured by an Envision plate reader (PerkinElmer, Shelton, CT). For cell viability readout that measures cytotoxicity, 4 ul/well of CellTiter-Glo reagent was added into the assay plates using a Bioraptr FRD. After 30 min incubation at room temperature, the luminescence intensity in the plates was measured using a ViewLux (PerkinElmer) plate reader.
As to `CCCCCOC(=O)c1ccc(O)cc1`, the Potency result is “inactive”.

As to `Cn1c(NCCN(CCO)CCCc2ccc([N+](=O)[O-])cc2)cc(=O)n(C)c1=O`, the Potency result is “inactive”.

For `Cc1ccc(C(N)=O)cc1N`, the Potency entry was “inactive”.

Turning to `C=C(C)C(=O)OCCN(C)C`, the Potency entry was “inactive”.

Regarding `CC(C(=O)O)c1ccc(-c2ccccc2)c(F)c1` (stereo not given), the Potency result was “inactive”.

For the compound `C=CCCCCCC`, the Potency result was “inactive”.

`CC[C@H](C)[C@@H](C(=O)O)n1sc2ccccc2c1=O`: the Potency entry is “inactive”.

As to `CCOC(=S)SSC(=S)OCC`, the Potency entry is “inactive”.

For `Cc1cccc(OCCOc2cccc(C)c2)c1`, the Potency entry was “inactive”.

For `O=C(c1ccc(O)cc1)c1ccc(O)cc1`, the Potency result is “inactive”.

As to `CN(C)CCCNCCCN`, the Potency entry is “inactive”.

For the compound `O=C(Cl)c1c(Cl)cccc1Cl`, the Potency entry is “inactive”.

For `CC1=CCC(C(C)C)C=C1` (stereo not given), the Potency entry is “inactive”.

Regarding `CCCCCCCCCCCCC(=O)O`, the Potency result was “inactive”.

Consider `CCCCCCOC(=O)CCC`, for which the Potency result was “inactive”.

As to `CN(C(=O)CCCOc1ccc2[nH]c(=O)ccc2c1)C1CCCCC1`, the Potency result was “inactive”.

Take `CC(C)(C)C1CCCCC1O` (stereo not given): the Potency entry was “inactive”.

For `c1ccc(-c2nc[nH]c2-c2ccccc2)cc1`, the Potency entry is “inactive”.

Take `Cc1ncsc1CCO`: the Potency result is “inactive”.

For the compound `O=C(O)C(c1ccc(Cl)cc1)c1ccc(Cl)cc1`, the Potency entry was “inactive”.

Regarding `O=S1(=O)N=C(O)c2ccccc21`, the Potency result is “inactive”.

Consider `C=C(C)C(=O)OC(C)C`, for which the Potency result was “inactive”.

On to `CCCCc1cc2ccccc2c(OCCN(C)C)n1`, for which the Potency result was “inactive”.

Regarding `O=C(Cl)c1ccc([N+](=O)[O-])cc1`, the Potency result was “inactive”.

As to `CC/C(=C\C(=N/O)C(N)=O)C(C)[N+](=O)[O-]` (stereo not given), the Potency entry is “inactive”.

As for `Cc1cc(C)c(S(=O)(=O)O)cc1N=Nc1cc(S(=O)(=O)O)c2ccccc2c1O`, the Potency entry was “inactive”.

`Oc1ccc(O)c2c(O)cccc12`: the Potency result is “inactive”.

As to `O=C(c1ccccc1)c1ccc2n1CCC2C(=O)O` (stereo not given), the Potency result was “inactive”.

Turning to `C=CC(=O)OCC(C)OCC(C)OCC(C)OC(=O)C=C` (stereo not given), the Potency was 54.9 µM (active).

As for `NC[C@H]1O[C@H](O[C@H]2[C@H](O)[C@@H](O[C@H]3O[C@H](CO)[C@@H](O)[C@H](N)[C@H]3O)[C@H](N)C[C@@H]2N)[C@H](O)[C@@H](O)[C@@H]1O`, the Potency result is “inactive”.

As for `C=CC(=O)OCCOC(=O)CCC(=O)O`, the Potency result was “inactive”.

Consider `COc1cc(C(C)(C)C)c(O)c(C(C)(C)C)c1`, for which the Potency entry was “inactive”.

Take `CCCCCOC(=O)COc1cc(N2C(=O)C3=C(CCCC3)C2=O)c(F)cc1Cl`: the Potency entry is “inactive”.

With `Oc1ccc(C(O)CNCCCCCCNCC(O)c2ccc(O)c(O)c2)cc1O` (stereo not given), the Potency entry was “inactive”.

For the compound `CCCC(=O)OCC`, the Potency entry is “inactive”.

As for `CC(=O)c1c(C)c([N+](=O)[O-])c(C(C)(C)C)c([N+](=O)[O-])c1C`, the Potency result is “inactive”.

Consider `CC(C)(C)c1ccc(OCC2CO2)cc1` (stereo not given), for which the Potency result is “inactive”.

Regarding `O=C(CCN1CCN2CCCC2C1)N1c2ccccc2Sc2ccc(Cl)cc21` (stereo not given), the Potency result was “inactive”.

In the case of `Cc1ccc(O)c([C@H](CCN(C(C)C)C(C)C)c2ccccc2)c1`, the Potency result was “inactive”.

Turning to `COC(=O)C(C)=O`, the Potency entry was “inactive”.
